Bioassay records (PubChem)
Plk1 PBD FP: Plk1 polo box domain binding inhibitors, primary screen, biochemical, fluorescence polarization. Serine/threonine-protein kinase PLK1 (Homo sapiens), P53350. Plk1 PBD phosphopeptide binding. inhibition, %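 (tested at about 20 µM)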. 0.13% of 97,000 active. AID 693, 2007; in the data active = inhibition above about 34%, passing the limit was not always enough
Target sequence (P53350 whole entry, looked up, the tested form may be a part): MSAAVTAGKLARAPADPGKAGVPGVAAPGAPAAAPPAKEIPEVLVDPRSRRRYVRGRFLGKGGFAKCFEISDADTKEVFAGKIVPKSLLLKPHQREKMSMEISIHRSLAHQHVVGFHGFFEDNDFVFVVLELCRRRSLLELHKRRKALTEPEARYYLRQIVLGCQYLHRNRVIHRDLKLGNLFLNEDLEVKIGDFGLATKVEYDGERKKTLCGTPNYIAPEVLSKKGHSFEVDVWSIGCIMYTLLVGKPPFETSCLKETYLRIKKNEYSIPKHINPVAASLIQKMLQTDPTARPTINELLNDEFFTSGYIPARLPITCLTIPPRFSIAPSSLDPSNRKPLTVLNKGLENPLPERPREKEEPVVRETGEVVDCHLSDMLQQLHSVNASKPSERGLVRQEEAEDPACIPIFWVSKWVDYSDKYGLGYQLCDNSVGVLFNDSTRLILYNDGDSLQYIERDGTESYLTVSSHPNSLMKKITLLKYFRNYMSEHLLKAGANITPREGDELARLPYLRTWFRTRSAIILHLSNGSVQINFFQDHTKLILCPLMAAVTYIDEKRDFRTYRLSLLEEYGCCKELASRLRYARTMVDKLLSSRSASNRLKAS
PLK1 inh: human PLK1 kinase inhibitors, primary screen, biochemical, TR-FRET. Serine/threonine-protein kinase PLK1 (Homo sapiens), P53350. recombinant PLK1 kinase, TR-FRET peptide phosphorylation. inhibition, % at 10 µM. 0.53% of 97,000 active;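 active = inhibition of 50% or more in the single-concentration screen; inactive = inhibition below 50%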;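 note: 0% = DMSO max control and 100% = H-89 dihydrochloride min control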
NFkB transloc inh: inhibitors of IL-1B driven NFkB p65 nuclear import, primary screen, imaging, HUVEC, IL-1B stimulus, high-content imaging. AID 796, 2007. 0.43% of 94,000 active. inhibition, % at 2 µM. HUVEC IL-1B NFkB p65 nuclear translocation imaging;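 active = inhibition above about 30% together with a positive call from visual inspection of the well image, limit read from the data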;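 note: nuclear over cytoplasmic p65 intensity ratio measured by imaging; 0% = IL-1B stimulated DMSO wells and 100% = unstimulated DMSO wells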
PTK2B oligo ant: antagonists of Pyk2 self-association, primary screen, Q293 cells, FERM NanoBiT luminescence, HTS; Protein-tyrosine kinase 2-beta (Homo sapiens), Q14289; stronger effect = lower value; z-score (the deposit names both 25 µM and 10 µM); 0.83% of 99,000 active;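 active = Z-score of -3 or lower, scaled per plate to the spread of control and sample wells; inactive = z-score above -3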;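 note: negative z-score means lost luminescence so less FERM oligomerization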
HUVEC tox IL1B: cytotoxicity in IL-1B stimulated HUVEC, primary screen, cytotoxicity control for IL-1B NFkB translocation project, imaging, Hoechst nuclear count, IL-1B stimulus | HUVEC cell count loss | cell count reduction, % at 2 µM | 0.41% of 94,000 active | AID 845, 2007;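 active = cell count reduction more than 3 SD above the screen-wide mean, cut at about 70% in these data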;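 note: normalized per plate to untreated control cells as the no-loss baseline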
NFkB transloc pot: enhancers of NFkB p65 translocation in HUVEC – imaging, IL-1B stimulus, high-content imaging, primary screen. HUVEC IL-1B NFkB p65 nuclear translocation imaging. activation, % at 2 µM. 0.3% of 94,000 active;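 active = activation above 40%, about the mean plus 3 SD, also judged a hit on visual image review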;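 note: percent activation is computed from the nuclear over cytoplasmic p65 intensity ratio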
* = called active by the depositor; · = no result shown. Most compounds without a hit are left out; they make up all but 2.2% or so of the library.

SMILES	Plk1 PBD FP	PLK1 inh	NFkB transloc inh	PTK2B oligo ant	HUVEC tox IL1B	NFkB transloc pot
Cc1ccc(Nc2nc(-c3c(C)nc4ccccn34)cs2)cc1	-7	0	34*	-2.6	34	-34
Cc1nc2c(n1O)CCC/C2=N\O	5	3	-49	-0.41	8	49*
Cc1ccc(N=Nc2c(=O)[nH]n3c(C)cc(C)nc23)cc1	6	-21	-2	-3.8*	9	2
Cc1ccc2nc(NC(=O)CN(C)S(=O)(=O)c3ccc(Br)s3)sc2c1	-6	-28	38*	-0.65	29	-38
O=C(NC(Cc1ccccc1)c1ccc2c(c1)OCCCO2)c1ccc(F)cc1 (configuration not stated)	7	-8	-44	-1.7	-6	44*
O=C(CSc1ncc(-c2ccccc2)n1C1CCCC1)N1CCc2ccccc21	-17	-23	8	-1.6	40	-8
COc1ccc(-c2nn(C)c3sc(C(=O)NCc4ccco4)cc23)cc1OC	·	·	·	0.18	·	·
COCC(C)n1c(C)cc(C(=O)COC(=O)CN=C2NS(=O)(=O)c3ccccc32)c1C (configuration not stated)	·	·	·	0.67	·	·
COC(=O)C(/C=N/OCc1ccc([N+](=O)[O-])cc1)NC(=O)c1ccccc1 (configuration not stated)	-2	-12	-44	0.45	-3	44*
CCOC(=O)N1CCN(C(=O)CSCc2nc(-c3ccccc3C)oc2C)CC1	-9	2	10	0.09	3	-10
Cc1ccc(S(=O)(=O)NCCN2CCOCC2)cc1	-3	-6	31*	0.11	6	-31
Cc1nc(N)sc1N=Nc1ccc(F)cc1	-5	59*	-5	-0.18	0	5
COc1ccc(C(c2nnnn2Cc2ccccc2)N2CCN(C(=O)c3ccco3)CC2)cc1OC (configuration not stated)	6	-3	-9	-0.56	-17	9
O=C(CSc1nc(-c2ccccc2)cc(=O)[nH]1)Nc1ccccn1	0	37	2	0.42	-2	-2
O=C(CN1CCN(c2ccccc2)CC1)Nc1nccs1	24	-6	4	0.28	31	-4
CCOC(=O)C1=C(N)Oc2c(c(=O)[nH]c3ccccc23)C1c1ccccc1 (configuration not stated)	-13	-5	-14	-0.45	1	14
O=C(c1cn(-c2ccccc2)nc1-c1ccncc1)N1CCCCC1	11	-5	24	-0.33	92*	-24
Cc1ccc(C(=O)NCCn2cc(SCC(=O)Nc3cc(C)on3)c3ccccc32)cc1	-3	62*	·	·	·	·
COc1ccc(C2CC(=O)C=C(NC3CCCC3)C2)cc1 (configuration not stated)	18	-14	7	-0.85	2	-7
CCOCCCNC(=O)c1cn(C)c2ccc(S(=O)(=O)N(C)C3CCCCC3)cc2c1=O	-15	-2	-1	·	-12	1
Cc1ccc(-c2nc(CS(=O)CC(=O)NCCN3CCOCC3)c(C)o2)cc1 (configuration not stated)	-16	59*	·	·	·	·
COc1ccc(-c2nc3c(n2O)CCC/C3=N\O)cc1	-7	-4	10	1.6	-27	-10
CCOC(=O)c1ccc2[nH]c3c(c2c1)CCCCC3=O	-4	-4	-41	-1.1	16	41*
c1ccc(CNc2ncnc3nc[nH]c23)cc1	17	27	-5	·	-1	5
CC(=O)N(Cc1ccc(F)cc1)C1=C(NCCc2ccccc2)C(=O)c2ccccc2C1=O	6	0	·	-3.2*	·	·
CC(=O)N(C)c1ccc(NC(=O)c2ccccc2C(=O)O)cc1	1	-4	2	0.38	-6	-2
